Test [1] is described as follows: qHTS assay for small molecule agonists of the p53 signaling pathway (AID 651631; calls by dose curve; also: nearly all actives have a fitted effect of over 15% in size; also: potency is read from the fitted curve at half-maximal effect). In outline:
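Stably transfected HCT-116 cells (beta-lactamase behind p53 response elements) get compounds after a 5 h settling period; 16 h later at 37 °C, FRET substrate is loaded and fluorescence read after 2 h.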

The nature of test [2]: qHTS assay for small molecules that induce genotoxicity in human embryonic kidney cells expressing luciferase-tagged ATAD5 (AID 651632). Also: nearly all actives have a fitted effect of over 15% in size. Put shortly: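 Genotoxicity read-out via ATAD5-luciferase: HEK293T cells, 16 hr compound incubation at 37C, Amplite detection.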
The nature of test [3]: qHTS assay for small molecule agonists of the p53 signaling pathway - cell viability (AID 651633; calls by dose curve;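 also: p53RE-bla HCT reporter cells with a stable beta-lactamase p53 reporter; series mostly up to about 83 µM; nearly all actives have a fitted effect of over 30% in size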). Put shortly: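 p53RE-bla cells were treated with compound for 16 hours at 37 C. Cytotoxicity was then measured as CellTiter-Glo luminescence after 30 min at room temperature.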
The nature of test [4]: qHTS assay for small molecules that induce genotoxicity in human embryonic kidney cells expressing luciferase-tagged ATAD5 - cell viability (AID 651634; calls by dose curve; also: nearly all actives have a fitted effect of over 25% in size; also: potency is read from the fitted curve at half-maximal effect). Put shortly:
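Live-cell protease activity (CellTiter-Fluor, fluorescence) indicates viability. HEK293T cells with luciferase-tagged ATAD5; 15.5 hr compound treatment at 37C.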

The nature of test [5]: qHTS assay for small molecule disruptors of the mitochondrial membrane potential - cell viability (AID 720634; calls by dose curve; also: nearly all actives have a fitted effect of over 20% in size; also: potency is read from the fitted curve at half-maximal effect;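 as to activity change, negative = cytotoxicity: human HepG2 liver cancer cells; series mostly up to about 83 µM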). In outline:
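Human hepatoma HepG2 cells were treated for 1 hr with test chemicals, then given m-MPI dye and CellTiter-Glo. Cell viability reflects luminescence proportional to cellular ATP.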

A short description of test [6]: qHTS assay to test for compound auto fluorescence at 590 nm (red) in HepG2 cells (AID 720674). Put shortly: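 HepG2 cells, 2,000 per well in MEM with 10% FBS, attached overnight at 37 C, then got 23 nL compound or DMSO. After 1 hr at 37 C, 5% CO2, red fluorescence was read at 540/590 nm against Rose Bengal sodium as reference.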
The nature of test [7]: qHTS assay to test for compound auto fluorescence at 535 nm (green) in HepG2 cells (AID 720675).
A short description of test [8]: qHTS assay to test for compound auto fluorescence at 460 nm (blue) in HEK293 cells (AID 720678). Put shortly:
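Triamterene serves as the blue fluorophore standard. Compound signal at 405/460 nm is read in HEK293 wells (2,000 cells, 10% dialyzed FBS) after overnight treatment at 37C.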

Test [9] can be described thus: qHTS assay for small molecule disruptors of the mitochondrial membrane potential (AID 720635). Also: potency is read from the fitted curve at half-maximal effect. Put shortly: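 HepG2 cells exposed to compound 1 hr at 37C, then Mito-MPS dye 30 min. Ratio read of aggregate (540/590 nm) versus monomer (490/535 nm) fluorescence.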
The nature of test [10]: qHTS assay to test for compound auto fluorescence at 590 nm (red) in HEK293 cells (AID 720679). In outline:
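We plated HEK293 cells in 10% dialyzed FBS medium, let them adhere for 4-5 hr, then added 23 nL compound. Overnight at 37C and 5% CO2 preceded fluorescence measurement at 540/590nm.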

A number with no mark means an inactive call. Results filed as inconclusive are left out. The source made the active and inactive calls. Unless noted, calls follow the shape of the dose curve; as a rule, active = well fitted curve in the direction sought with a large enough effect in the repeat runs; inconclusive = weak or mixed curves; inactive = no such curve, though single readings can be large; an effect the other way counts as inactive or inconclusive.
% is scaled to controls: 0 for no effect and ±100 for the full control effect.

Turning to `CCC(C)Br` (stereo not drawn), the Potency entry in test [1], in test [2], in [3], in [4], in test [5] and in [7] was “inactive” in each case. In test [8], the Potency result is “inactive”. Also, the outcome in test [6] was inactive.
With `Oc1ccc(Cl)c(Cl)c1`, the Potency entry in test [1], in test [2], in test [3], in test [4], in test [7] and in test [8] was “inactive” throughout. Besides, the Potency in test [9] is 6.75 µM (active). For the same compound, the compound was classed as inactive in test [6] and in test [10].
Regarding `CCCCCON=O`, the Potency entry in test [1], in [2], in test [3], in [4], in test [5] and in [9] was “inactive” in each case. For the same compound, the Potency entry in test [7] and in [8] was “inactive” throughout. The call in [6] and in test [10] was inactive.
For `Nc1cc(Cl)ccc1Cl`, the Potency result in [1], in test [2], in test [3], in test [4], in test [5] and in [7] was “inactive” each time. Also, the Potency result in test [8] is “inactive”. In addition, the result in test [6] was inactive.
`CCCCON=O`: the Potency result in test [1], in test [2], in test [3], in test [4], in [5] and in test [7] was “inactive” throughout. The Potency result in test [8] is “inactive”. The result in test [6] was inactive.
In the case of `OCC(Br)CBr` (stereo not drawn), the Potency result in test [1], in test [2], in [3], in test [4], in test [5] and in [7] was “inactive” throughout. In test [8], the Potency entry was “inactive”. Also, the compound was classed as inactive in test [6] and in [10].
As for `Clc1ccc(C2(Cn3cncn3)OCCO2)c(Cl)c1`, the Potency entry in test [1], in test [2], in test [3], in [4], in [5] and in test [9] was “inactive” each time. Also, the Potency result in test [7] and in [8] was “inactive” each time. In addition, the compound was classed as inactive in test [6].
For `CC(C)(C)c1ccc(OP(=O)(Oc2ccccc2)Oc2ccccc2)cc1`, the Potency result in test [1], in test [2], in test [3], in test [4], in test [7] and in test [8] was “inactive” throughout. Also, the Potency in test [9] was 9.75 µM (active). Also, the compound was called inactive in test [6] and in test [10].
For the compound `O=P(Cl)(Cl)Cl`, the Potency entry in test [1], in test [2], in test [3], in test [4], in [5] and in test [9] was “inactive” each time. Also, the Potency result in test [7] and in test [8] was “inactive” each time. The call in test [6] was inactive.
As to `CCOP(=O)(OCC)Oc1cc(C)nc(C(C)C)n1`, the Potency result in test [1], in test [2], in test [3], in test [4], in test [5] and in test [9] was “inactive” each time. For the same compound, the Potency result in test [7] and in test [8] was “inactive” in each case. The call in test [6] and in [10] was inactive.
On to `CC[C@]1(O)CC[C@H]2[C@@H]3CCC4=CCCC[C@@H]4[C@H]3CC[C@@]21C`, for which the values for the Potency in [1], in [4] and in [9] were 3.76 µM (active), 10.6 µM (active) and 7.5 µM (active), respectively. For the same compound, the Potency result in test [2], in [3], in test [7] and in test [8] was “inactive” throughout. Moreover, the compound was classed as inactive in [6] and in [10].
Turning to `CC(Cl)CCl` (stereo not drawn), the Potency result in [1], in test [2], in test [3], in test [4], in test [5] and in [9] was “inactive” each time. Moreover, the Potency result in test [7] and in test [8] was “inactive” each time. Besides, the outcome in [6] was inactive.
As to `CCOP(=S)(NC(C)C)Oc1ccccc1C(=O)OC(C)C` (stereo not drawn), the Potency result in test [1], in test [2], in test [3], in [4], in [7] and in test [8] was “inactive” each time. Besides, in test [9], the Potency is 27.3 µM (active). For the same compound, the outcome in test [6] and in test [10] was inactive.
As to `N#CCCl`, the Potency result in test [1], in test [2], in test [3], in [4], in test [5] and in [9] was “inactive” throughout. The Potency result in test [7] and in [8] was “inactive” throughout. The call in test [6] and in [10] was inactive.
`O=[N+]([O-])c1ccccc1-c1ccccc1`: the Potency result in test [1], in [2], in test [3], in test [4], in test [5] and in test [9] was “inactive” throughout. For the same compound, the Potency entry in test [7] and in test [8] was “inactive” in each case. Moreover, the outcome in test [6] and in test [10] was inactive.
With `Clc1c(Cl)c(Cl)c(Cl)c(Cl)c1Cl`, the activation in [1] is -4.73% [at 8.3 µM]; in test [2] it was 3.25% [at 8.08 µM]. Besides, the activity change, negative = cytotoxicity in test [3] was -24.8% [at 8.08 µM]; in test [5], 3.14% [at 8.08 µM]. Moreover, the activity, negative = cytotoxicity in test [4] was 8.7% [at 8.08 µM]. Besides, the fluorescence, relative to Rose Bengal in test [6] was -0.0012% [at 3.72 µM]. The fluorescence, % of fluorescein control in test [7] was -0.0433% [at 3.72 µM]. In [8], the fluorescence, % of triamterene is -0.0308% [at 3.72 µM]. In addition, the fluorescence, % of fluorescent control in test [10] was -0.0042% [at 3.72 µM].
As to `CN/C(=N\[N+](=O)[O-])NCc1cnc(Cl)s1`, the Potency result in test [1], in test [2], in test [3], in test [4], in [5] and in [7] was “inactive” each time. Further, the Potency entry in test [8] is “inactive”. For the same compound, the outcome in [6] and in test [10] was inactive.
Regarding `CCC1COC(Cn2cncn2)(c2ccc(Cl)cc2Cl)O1` (stereo not drawn), the Potency result in test [1], in test [2], in test [3], in test [4], in test [5] and in test [7] was “inactive” throughout. For the same compound, the Potency entry in test [8] was “inactive”. The result in test [6] and in [10] was inactive.
On to `COC(=O)N(OC)c1ccccc1COc1ccn(-c2ccc(Cl)cc2)n1`, for which the Potency is 1.72 µM (active) in test [1], 1.93 µM (active) in [5] and 4.86 µM (active) in test [9]. Moreover, the Potency result in [2], in test [3], in test [4], in test [7] and in test [8] was “inactive” in each case. The compound was classed as inactive in [6] and in [10].
Turning to `COc1ccc2c(c1OC)C(=O)O[C@@H]2[C@H]1c2cc3c(cc2CCN1C)OCO3`, the Potency entry in test [1], in [2], in test [3], in test [4], in [5] and in test [7] was “inactive” throughout. For the same compound, the Potency result in test [8] is “inactive”. Further, the compound was called inactive in [6] and in test [10].
On to `CC(C)Br`, for which the Potency result in test [1], in test [2], in [3], in test [4], in test [5] and in test [7] was “inactive” throughout. In addition, in [8], the Potency entry was “inactive”. Besides, the result in [6] and in test [10] was inactive.
As for `COCCC#N`, the Potency entry in test [1], in test [2], in [3], in test [4], in [5] and in test [9] was “inactive” throughout. Moreover, the Potency result in test [7] was “inactive”. Further, the compound was called inactive in [6] and in test [10].
For the compound `CCCCC/C=C\C/C=C\C/C=C\C/C=C\CCCC(=O)NCC(=O)O`, the activation in [1] was -5.49% [at 8.3 µM]; in [2], -2.3% [at 8.08 µM]. Besides, the activity change, negative = cytotoxicity in test [3] was -17.5% [at 8.08 µM]; in test [5], -7.39% [at 8.08 µM]. Further, the activity, negative = cytotoxicity in test [4] was 5.25% [at 8.08 µM]. The fluorescence, relative to Rose Bengal in test [6] was -0.484% [at 3.72 µM]. In addition, the fluorescence, % of fluorescein control in test [7] is 0.165% [at 3.72 µM]. In [8], the fluorescence, % of triamterene was -0.0359% [at 3.72 µM].

Source of the values: PubChem BioAssay (Tox21).
